# Assay outcomes: PubChem, Broad Institute
# IDE exosite FP: exo-site inhibitors of human IDE, primary screen, biochemical, fluorescence anisotropy, probe displacement; Insulin-degrading enzyme (Homo sapiens), P14735; 17,000 tested, 6.3% active; z-score at 20 µM; AID 1259349, 2017; purified IDE, FL-6b probe fluorescence polarization; hits give low values;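 active = z-score of -3 or lower, meaning strong loss of probe binding signal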;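 note: His-tagged human IDE residues 42-1019 made in E. coli with 30 nM FL-6b probe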
# Target sequence (P14735 42-1019 limits assumed): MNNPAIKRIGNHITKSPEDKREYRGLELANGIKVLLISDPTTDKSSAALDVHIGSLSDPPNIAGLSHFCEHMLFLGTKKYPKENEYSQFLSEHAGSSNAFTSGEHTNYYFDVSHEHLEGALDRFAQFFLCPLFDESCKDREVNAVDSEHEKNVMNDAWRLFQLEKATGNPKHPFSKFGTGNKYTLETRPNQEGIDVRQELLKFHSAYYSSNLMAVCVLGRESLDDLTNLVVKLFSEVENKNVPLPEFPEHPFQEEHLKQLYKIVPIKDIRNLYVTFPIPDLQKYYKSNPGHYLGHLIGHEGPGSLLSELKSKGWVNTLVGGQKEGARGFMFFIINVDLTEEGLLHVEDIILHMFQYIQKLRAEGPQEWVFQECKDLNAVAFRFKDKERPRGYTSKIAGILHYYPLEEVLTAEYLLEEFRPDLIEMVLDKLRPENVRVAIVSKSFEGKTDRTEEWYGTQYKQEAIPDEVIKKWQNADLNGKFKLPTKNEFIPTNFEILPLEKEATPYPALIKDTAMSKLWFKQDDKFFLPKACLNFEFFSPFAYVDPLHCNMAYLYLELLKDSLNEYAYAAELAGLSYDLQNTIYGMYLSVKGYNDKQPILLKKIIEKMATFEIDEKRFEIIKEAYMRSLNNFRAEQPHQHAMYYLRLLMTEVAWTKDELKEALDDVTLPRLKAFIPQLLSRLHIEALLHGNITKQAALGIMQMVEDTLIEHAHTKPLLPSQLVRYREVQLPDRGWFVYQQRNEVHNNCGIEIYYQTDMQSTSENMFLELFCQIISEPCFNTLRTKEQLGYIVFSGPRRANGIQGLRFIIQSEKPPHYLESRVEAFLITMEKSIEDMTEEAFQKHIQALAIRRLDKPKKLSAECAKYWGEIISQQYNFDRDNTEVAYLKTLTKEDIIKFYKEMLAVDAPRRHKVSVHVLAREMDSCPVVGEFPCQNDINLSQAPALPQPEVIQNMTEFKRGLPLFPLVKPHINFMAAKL
# Starred values were filed as active, the others as inactive. Only a selection was taken, and hits are over-represented in it overall.
SMILES,IDE exosite FP
COc1cccc(-c2ccc([C@@H]3[C@H]4CN(C(=O)CN5CCOCC5)CC(=O)N4[C@H]3CO)cc2)c1,-5.5*
O=C(CN1CCOCC1)N1CCCCN2[C@H](C1)[C@H](c1ccc(C#Cc3ccccc3)cc1)[C@@H]2CO,-13*
O=C(Nc1ccc(F)cc1)N1CCCCN2[C@@H](CO)[C@@H](c3ccc(C#Cc4ccccn4)cc3)[C@@H]2C1,2.9
OC[C@@H]1[C@H](c2ccc(-c3ccccc3)cc2)[C@H]2CN(CCC(F)(F)F)CCCCN12,2.4
CN(C)CC#Cc1ccc([C@@H]2[C@@H](CO)N3C(=O)CN(C(=O)Cc4cccnc4)C[C@H]23)cc1,1.8
C[C@@H]1CN([C@H](C)CO)C(=O)c2cc(NS(=O)(=O)c3ccc(F)cc3)ccc2O[C@@H]1CN(C)C(=O)Nc1ccccc1,2.3
CC(=O)N1CCCCN2[C@@H](CO)[C@H](c3ccc(-c4cccc(C)c4)cc3)[C@@H]2C1,-3.2*
COc1cccc(-c2ccc([C@@H]3[C@@H](CO)N4CCCCN(S(=O)(=O)c5cn(C)cn5)C[C@@H]34)cc2)c1,-14*
COc1cccc(S(=O)(=O)N2CCCCN3[C@H](CO)[C@@H](c4ccc(C#CC5CC5)cc4)[C@H]3C2)c1,1.2
COc1cccc(S(=O)(=O)N2CCCCN3[C@H](CO)[C@@H](c4ccc(-c5cncnc5)cc4)[C@@H]3C2)c1,-0.62
CCS(=O)(=O)N(C)C[C@@H]1N[C@H](CO)[C@@H]1c1ccc(C#CC(C)C)cc1,0.72
CCC(=O)N1CC[C@@H]2[C@@H](CO)Nc3ccc(C#Cc4ccccc4F)cc3[C@@H]21,0.85
C/C=C/c1ccc([C@@H]2[C@H](CO)N(C(=O)CC)[C@H]2CNC(=O)C2CC2)cc1,4.1
CCC(=O)N1CCCCN2[C@H](CO)[C@@H](c3ccc(-c4ccc(F)cc4)cc3)[C@@H]2C1,3.2
O=C(NC[C@H]1[C@@H](c2ccccc2)[C@@H](CO)N1C(=O)C1CC1)NC1CCCC1,4
CCS(=O)(=O)Nc1ccc2c(c1)C(=O)N(C)[C@@H]1CC[C@H](CC(=O)N3CCN(C)CC3)O[C@@H]1CO2,0.8
O=C(c1cccc(F)c1)N1CC(=O)N2[C@H](CO)[C@H](c3ccc(C#Cc4ccc(F)cc4)cc3)[C@H]2C1,3.9
O=C(Cc1ccccn1)N1CC(=O)N2[C@H](CO)[C@H](c3ccc(C#CC4CC4)cc3)[C@@H]2C1,3.4
C[C@@H](O)C#Cc1ccc([C@@H]2[C@H]3CN(C(=O)c4ccncc4)CCCCN3[C@H]2CO)cc1,2.2
O=C(C1CCCCC1)N1CC(=O)N2[C@H](C1)[C@@H](c1ccc(C#CCc3ccccc3)cc1)[C@@H]2CO,1.7
COc1cccc(S(=O)(=O)Nc2ccc3c(c2)C(=O)N(C)[C@H]2CC[C@@H](CC(=O)NCC4CCCCC4)O[C@@H]2CO3)c1,-3.2*
CC(=O)N1CCCCN2[C@H](CO)[C@@H](c3ccc(C#Cc4ccccc4F)cc3)[C@H]2C1,-5.2*
CC(C)NC(=O)N1CCCCN2[C@H](CO)[C@@H](c3ccc(C#Cc4ccccc4)cc3)[C@@H]2C1,-7.5*
O=C(C1CCOCC1)N1CC(=O)N2[C@H](CO)[C@@H](c3ccc(C#CC4CC4)cc3)[C@@H]2C1,-0.18
CCS(=O)(=O)N1CCCCN2[C@H](C1)[C@H](c1ccc(-c3ccccc3F)cc1)[C@@H]2CO,0.99
SMILES,IDE exosite FP
CCC(=O)N1[C@H](CN(CC)C(C)=O)[C@@H](c2ccc(-c3cccnc3)cc2)[C@@H]1CO,0.87
CCCC#Cc1ccc([C@@H]2[C@H](CO)N3CCCCN(Cc4cccnc4)C[C@@H]23)cc1,0.86
CCCNC(=O)[C@@H]1[C@@H](CO)[C@@H]2Cn3c(cccc3=O)[C@@H]2N1Cc1cccc(F)c1,0.23
CS(=O)(=O)N1[C@H](C#N)[C@@H](c2ccc(-c3ccccc3F)cc2)[C@H]1CO,-2.1
COc1ccc(-c2ccc([C@@H]3[C@H]4CN(C(=O)c5cccnc5)CC(=O)N4[C@H]3CO)cc2)cc1,1.7
C[C@@H]1CCCCO[C@H](CN(C)CC2CCCCC2)[C@H](C)CN([C@@H](C)CO)C(=O)c2cc(NC(=O)Nc3ccc(C(F)(F)F)cc3)ccc2O1,0.088
CCCC#Cc1ccc([C@@H]2[C@@H](CO)N3C(=O)CN(C(=O)c4ccccn4)C[C@@H]23)cc1,-0.34
Cc1ccc(-c2ccc(C3[C@H]4CNC[C@@H]3N4S(=O)(=O)c3ccccc3)cc2)cc1 (stereo not given in full),5
COc1cccc(-c2ccc([C@@H]3[C@H](CO)N4C(=O)CN(C(=O)C5CCC5)C[C@@H]34)cc2)c1,-10*
CS(=O)(=O)N1[C@H](C#N)[C@@H](c2ccc(C#CC3CCCC3)cc2)[C@@H]1CO,-0.95
CCCC#Cc1ccc([C@@H]2[C@@H](CO)N3C(=O)CN(C(=O)c4ccc(F)cc4)C[C@H]23)cc1,-0.2
O=S(=O)(Cc1ccccc1)N1CCCCN2[C@H](C1)[C@H](c1ccc(-c3cccnc3)cc1)[C@@H]2CO,-0.26
O=C(C1CCC1)N1CC(=O)N2[C@H](C1)[C@@H](c1ccc(-c3cccnc3)cc1)[C@@H]2CO,-1.7
Cc1ccccc1-c1ccc([C@H]2[C@H]3CN(C(=O)NC4CCCC4)CCCCN3[C@H]2CO)cc1,-5.7*
Cc1ccccc1-c1ccc([C@H]2[C@H](CO)N3C(=O)CN(S(C)(=O)=O)C[C@@H]23)cc1,-1.4
CCC(=O)N1[C@@H]2Cn3c(cccc3=O)[C@H]1[C@@H](C(=O)NC1Cc3ccccc3C1)[C@@H]2CO,0.058
COc1ccc(C#Cc2ccc([C@@H]3[C@@H](CO)N4CCCCN(C(=O)Nc5ccccc5)C[C@@H]34)cc2)cc1,2.1
O=C(c1cccnc1)N1CC(=O)N2[C@H](CO)[C@@H](c3ccc(/C=C/c4ccccc4)cc3)[C@H]2C1,-5.4*
CCC(=O)NC[C@H]1[C@@H](c2ccc(-c3ccccc3)cc2)[C@@H](CO)N1C(=O)C1CC1,-0.76
N#C[C@@H]1[C@H](c2ccccc2-c2ccccc2F)[C@H](CO)N1C(=O)C1CCOCC1,-0.07
Cc1ccc(S(=O)(=O)Nc2cccc3c2O[C@@H](CN(C)C(=O)Nc2ccc(C(F)(F)F)cc2)[C@H](C)CN([C@H](C)CO)C3=O)cc1,-0.73
O=C1CN(S(=O)(=O)Cc2ccccc2)C[C@H]2[C@@H](c3ccc(C#Cc4ccccc4)cc3)[C@@H](CO)N12,-3.5*
Cc1noc(C)c1NC(=O)N(C)C[C@H]1OCc2ccccc2-c2c(n(C)c3ccccc23)C(=O)N([C@H](C)CO)C[C@@H]1C,-0.037
CC(C)NC(=O)N1CCCCN2[C@H](CO)[C@@H](c3ccc(Br)cc3)[C@@H]2C1,1.7
CCC(=O)N1CC(=O)N2[C@H](CO)[C@@H](c3ccc(C#Cc4cccnc4)cc3)[C@@H]2C1,-0.31
O=C(CN1CCOCC1)N1CCCCN2[C@H](CO)[C@H](c3ccc(/C=C/c4ccccc4)cc3)[C@H]2C1,-2.9
COc1cc(CN2CC3(CCN(S(=O)(=O)c4cn(C)cn4)CC3)c3c(n(C)c4cc(OC)ccc34)[C@H]2CO)cc(OC)c1,-2.5
O=C(CC1CC1)N1CC(=O)N2[C@H](C1)[C@H](c1ccc(-c3cccnc3)cc1)[C@@H]2CO,0.43
O=C(Nc1ccccc1F)N1CC(=O)N2[C@H](CO)[C@H](c3ccc(C#Cc4ccc(F)cc4)cc3)[C@H]2C1,1.9
